From PubChem BioAssay come the findings set out here.

The inhibition is the drop in the measured response relative to a control, in per cent.

Test [1] in a line: inhibitors of TNFa-induced NFkB p65 translocation, primary screen, imaging, HUVEC, MLSMR starter and 10KST1 sets (AID 438;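 active = inhibition above 20% together with a positive visual image hit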;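 also: compound added about 3h40 before a 20 min TNFalpha stimulation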;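 as to inhibition: signal is the nuclear over cytoplasmic p65 intensity ratio per well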). The conditions noted are these: HUVEC TNFa-induced p65 nuclear translocation; cell count: measured here: nuclei count (cytotoxicity indicator), at 2.08 µM; inhibition: at 2 µM, stronger effect = higher value, 0% TNFa-plus-vehicle, 100% no-TNFa wells.
The nature of test [2]: inhibitors of mutant huntingtin aggregation, primary screen, imaging, exon1htt(103Q)mCFP cells, high-content imaging (AID 483;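 active = visual image review flags a hit and inhibition of aggregation exceeds 20%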;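 also: compound exposure lasted 3 days before fixation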;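 as to nuclei count: percent of the per-plate median nuclei count of sample wells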). The conditions noted are these: exon1htt(103Q)mCFP cell line, aggregate imaging, at 2 µM; inhibition of aggregation: stronger effect = higher value; nuclei count: measured here: cell count, toxicity.
Test [3] in a line: inhibitors of E-selectin induction by TNFa, primary screen, imaging, HUVEC, immunofluorescence, MLSMR starter and 10KST1 sets (AID 487;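 active = visually confirmed hit in the image check and inhibition above 20%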;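 as to inhibition: signal is fraction of cell area covered by stained E-selectin grains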;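 as to nuclei count: 100% = median nuclei count of all wells on the same plate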). The conditions noted are these: HUVEC TNFalpha-induced E-selectin immunofluorescence imaging, at 2 µM; inhibition: stronger effect = higher value; nuclei count: measured here: cell number, toxicity.
The target in test [4] is Voltage-gated potassium channel subunit beta-2 (Rattus norvegicus) (UniProt P62483). Kind of test: KvBeta enzyme negative modulators, primary screen, biochemical, NADPH fluorescence (AID 622;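 active = fluorescence slope higher than the sample average by over 3 SD, cut at about -0.22 in these data, passing the limit was not always enough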;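 also: slope of raw intensity against log time taken from 70 to 1610 s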). The note with it: recombinant KvBeta, 4-cyanobenzaldehyde reduction, at 10 µM, stronger effect = higher value.
The target is the same in test [5]. Nature of the test: KvBeta positive modulators, primary screen, biochemical, NADPH fluorescence (AID 623;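 active = NADPH fluorescence slope more negative than the mean of all samples by about 3 SD, 99.7% confidence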;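 also: fluorescence intensity change per second fitted from 20 to 320 s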). The conditions noted are these: Recombinant KvBeta, NADPH fluorescence decrease slope, 10 min; at 10 µM; stronger effect = lower value.
The target in test [6] is Alpha-2C adrenergic receptor (Homo sapiens) (UniProt P18825). Kind of test: modulators of alpha2C/GIRK thallium flux, primary screen, cell-based, HEK293 alpha2C/GIRK1/2 (AID 624;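 active = fluorescence slope after compound addition differing from the mean of all screened samples at 99.7% confidence, in either direction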;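 also: slope of fluorescence ratio to pre-addition baseline per second over 15 to 24 s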). The conditions noted are these: thallium flux BTC fluorescence, at 10 µM, actives lie on both sides.
Test [7] in a line: inhibitors of Sendai virus-induced IRF3 signaling, primary screen, TLR/RLR signaling modifier project, cell-based, Sendai virus stimulus, luciferase, 10K MLSCN set (AID 602276).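 Also: firefly luciferase from ISG56 promoter only with Renilla not read in this screen; 0% = Sendai virus plus DMSO and 100% = medium plus DMSO without virus.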 The conditions noted are these: HEK293 RL24 IRF3 luciferase reporter, at 10 µM, stronger effect = higher value. For orientation: In a reporter assay the amount or activity of a reporter protein is the signal.
Test [8] is described as follows: inhibitors of poly I:C-induced TLR3 signaling, primary screen, cell-based, poly I:C stimulus, luciferase, 10K MLSCN set (AID 602277;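 active = inhibition of the reporter signal at or above 50%; inactive = inhibition below 50%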). The conditions noted are these: HEK293-TLR3 RL24 IRF3 luciferase reporter, at 10 µM, stronger effect = higher value.

Structures are written as SMILES. The source made the active and inactive calls.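 The calls were made as follows, unless noted: active = inhibition at or above 50% at 10 µM; inactive = inhibition below 50%.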

Chain of Voltage-gated potassium channel subunit beta-2 (Rattus norvegicus) (P62483 whole entry, looked up): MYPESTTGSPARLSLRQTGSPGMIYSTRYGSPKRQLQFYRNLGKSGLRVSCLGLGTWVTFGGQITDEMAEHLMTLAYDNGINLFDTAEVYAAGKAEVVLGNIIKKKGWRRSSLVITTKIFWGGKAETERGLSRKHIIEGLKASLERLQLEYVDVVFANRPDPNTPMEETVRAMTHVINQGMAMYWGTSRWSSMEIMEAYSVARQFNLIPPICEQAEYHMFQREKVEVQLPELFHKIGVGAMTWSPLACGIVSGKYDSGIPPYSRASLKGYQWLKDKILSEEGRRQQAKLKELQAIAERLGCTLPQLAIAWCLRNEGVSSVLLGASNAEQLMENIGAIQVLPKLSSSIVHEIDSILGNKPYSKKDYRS
Chain of Alpha-2C adrenergic receptor (Homo sapiens) (P18825 whole entry, looked up): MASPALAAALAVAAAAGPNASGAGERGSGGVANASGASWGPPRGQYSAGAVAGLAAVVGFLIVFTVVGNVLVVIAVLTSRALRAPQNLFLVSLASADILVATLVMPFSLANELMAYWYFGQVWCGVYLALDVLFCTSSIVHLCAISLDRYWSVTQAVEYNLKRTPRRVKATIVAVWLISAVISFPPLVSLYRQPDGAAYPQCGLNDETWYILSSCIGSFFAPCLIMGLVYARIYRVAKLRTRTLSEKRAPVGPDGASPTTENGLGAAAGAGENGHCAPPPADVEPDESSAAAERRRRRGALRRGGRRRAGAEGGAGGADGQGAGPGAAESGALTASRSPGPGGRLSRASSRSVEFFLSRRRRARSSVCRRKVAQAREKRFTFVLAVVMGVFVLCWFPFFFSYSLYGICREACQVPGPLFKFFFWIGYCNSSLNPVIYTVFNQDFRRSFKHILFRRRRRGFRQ

As to `Cc1csc(SCc2nc3sc4c(c3c(=O)[nH]2)CCC4)n1`, the cell count in test [1] came out at 562. Besides, the inhibition in test [1] is 1.9% (inactive); in test [3], -229% (inactive); in test [7] it was 13% (inactive); in test [8] it was 1.21% (inactive). The inhibition of aggregation in test [2] was 0.1% (inactive). For the same compound, the nuclei count was 116% in test [2] and 171% in test [3]. For the same compound, the fluorescence slope in test [4] is -0.553 (inactive). Moreover, in test [5], the NADPH fluorescence slope was -1.4e-05 (inactive). In addition, the slope in test [6] was 0.00536 (inactive).
As for `CC1(C)C(c2ccccc2)=NC(c2ccccc2)N1O` (centres undefined), the cell count in test [1] worked out at 422. The inhibition in test [1] is -2.8% (inactive); in test [3], -22.6% (inactive); in test [7] it was 5.11% (inactive); in test [8] it was 35.3% (inactive). Moreover, the inhibition of aggregation in test [2] was 1.2% (inactive). For the same compound, the nuclei count in test [2] came out at 107%; in test [3] it was 113%. Moreover, in test [4], the fluorescence slope is -0.428 (inactive). For the same compound, the NADPH fluorescence slope in test [5] was -3e-05 (inactive). Moreover, the slope in test [6] was 0.0012 (inactive).
For `Cc1cccc(-n2nc3c(c2NC(=O)CCC2CCCCC2)CS(=O)C3)c1C` (centres undefined), the cell count in test [1] worked out at 637. The inhibition is -8.7% (inactive) in test [1], -27.4% (inactive) in test [3], 10.6% (inactive) in test [7] and 37.7% (inactive) in test [8]. Also, the inhibition of aggregation in test [2] is -46.2% (inactive). Also, the nuclei count in test [2] was determined as 80%; in test [3] it was 110%. The fluorescence slope in test [4] is -0.427 (inactive). For the same compound, the NADPH fluorescence slope in test [5] is -2.6e-06 (inactive). Moreover, in test [6], the slope was 0.00515 (inactive).
As for `CCOc1cc(C2C(C#N)=C(N)Oc3n[nH]c(CC)c32)ccc1OCCN1CCOCC1` (centres undefined), the cell count in test [1] was 421. For the same compound, the inhibition in test [1] was 23.4% (active); in test [3], -49.3% (inactive); in test [7] it was 14.3% (inactive); in test [8] it was 15.9% (inactive). The inhibition of aggregation in test [2] is 12.6% (inactive). The nuclei count in test [2] was 108%; in test [3], 101%. Moreover, the fluorescence slope in test [4] is -0.506 (inactive). Besides, the NADPH fluorescence slope in test [5] is -3.1e-05 (inactive). Further, the slope in test [6] is 0.00486 (inactive).
Consider `CCC(=O)N1CCc2cc(S(=O)(=O)CCC(=O)Nc3ccc(F)c(F)c3)ccc21`, for which the cell count in test [1] amounted to 571. Moreover, the inhibition was 5.2% (inactive) in test [1], -68.8% (inactive) in test [3], -11.6% (inactive) in test [7] and -3.44% (inactive) in test [8]. The inhibition of aggregation in test [2] is 6.1% (inactive). In addition, the nuclei count in test [2] worked out at 96%; in test [3], 111%. For the same compound, the fluorescence slope in test [4] is -0.423 (inactive). Further, the NADPH fluorescence slope in test [5] was -1.2e-05 (inactive). Besides, the slope in test [6] is 0.00293 (inactive).
As to `CC(C)CC(OC(=O)c1cccs1)C(=O)NCc1ccco1` (centres undefined), the cell count in test [1] was 364. The inhibition in test [1] is 19.1% (inactive); in test [3] it was 2.7% (inactive); in test [7], 6.99% (inactive); in test [8], 11.5% (inactive). For the same compound, the inhibition of aggregation in test [2] is -9% (inactive). Further, the nuclei count in test [2] worked out at 91.6%; in test [3], 106%. The fluorescence slope in test [4] is -0.425 (inactive). For the same compound, the NADPH fluorescence slope in test [5] is -2.5e-05 (inactive). Moreover, the slope in test [6] was 0.00495 (inactive).
Regarding `Cc1nnc(SCC(=O)N2c3ccccc3CC2C)s1` (centres undefined), the cell count in test [1] is 528. Further, the inhibition in test [1] is -31.1% (inactive); in test [3], -46.9% (inactive); in test [7], 4.91% (inactive); in test [8] it was -5.96% (inactive). Moreover, in test [2], the inhibition of aggregation is 5.8% (inactive). Moreover, the nuclei count in test [2] was 55.7%; in test [3], 136%. Further, the fluorescence slope in test [4] was -0.521 (inactive). Moreover, the NADPH fluorescence slope in test [5] was -5.2e-05 (inactive). The slope in test [6] was 0.00417 (inactive).
Turning to `CCOC(=O)c1cccc(NC2c3ccccc3C(=O)N2Cc2ccco2)c1` (centres undefined), the cell count in test [1] was 700. The inhibition in test [1] was -2.3% (inactive); in test [3], -10.9% (inactive); in test [7], 6.59% (inactive); in test [8], 17.6% (inactive). Moreover, the inhibition of aggregation in test [2] was 10.2% (inactive). In addition, the nuclei count in test [2] came to 117%; in test [3], 119%. The fluorescence slope in test [4] is -0.554 (inactive). For the same compound, the NADPH fluorescence slope in test [5] was -4.1e-05 (inactive). In addition, in test [6], the slope was 0.00706 (inactive).
Consider `CSc1nc(=NC(C)=O)ss1`, for which the cell count in test [1] is 723. For the same compound, the inhibition is -18.1% (inactive) in test [1], 22.2% (inactive) in test [3], 4% (inactive) in test [7] and 8.14% (inactive) in test [8]. The inhibition of aggregation in test [2] is -0.1% (inactive). For the same compound, the nuclei count in test [2] worked out at 106%; in test [3], 110%. For the same compound, the fluorescence slope in test [4] is -0.528 (inactive). Also, the NADPH fluorescence slope in test [5] is -5.6e-05 (inactive). Also, the slope in test [6] is 0.00608 (inactive).
Regarding `Nc1ncnc(Nc2ccccc2C(F)(F)F)n1`, the cell count in test [1] came out at 382. The inhibition in test [1] is -3.3% (inactive); in test [3] it was -8% (inactive); in test [7], -28.4% (inactive); in test [8], -11.7% (inactive). Also, in test [2], the inhibition of aggregation is -11.5% (inactive). The nuclei count was determined as 100% in test [2] and 107% in test [3]. In test [4], the fluorescence slope was -0.487 (inactive). For the same compound, in test [5], the NADPH fluorescence slope is 4.7e-05 (inactive). Also, in test [6], the slope is 0.00593 (inactive).
On to `O=C(Cn1c(=O)sc2ccccc21)NCCOc1ccccc1F`, for which the cell count in test [1] stood at 780. Besides, the inhibition in test [1] is -12% (inactive); in test [3], 36.2% (inactive); in test [7], 0.0246% (inactive); in test [8] it was 6.19% (inactive). Also, in test [2], the inhibition of aggregation was -3.1% (inactive). Also, the nuclei count came out at 104% in test [2] and 108% in test [3]. The fluorescence slope in test [4] was -0.514 (inactive). Moreover, in test [5], the NADPH fluorescence slope was -9e-06 (inactive). The slope in test [6] is 0.00676 (inactive).
In the case of `Cn1c(=O)n(CCN2CCOCC2)c(=O)c2c1nc1n2CCN1c1ccccc1`, the cell count in test [1] was found to be 362. Moreover, the inhibition in test [1] is 14% (inactive); in test [3], -33.7% (inactive); in test [7] it was -6.67% (inactive); in test [8], 3.62% (inactive). In addition, the inhibition of aggregation in test [2] was 27.9% (inactive). Further, the nuclei count was found to be 98.5% in test [2] and 132% in test [3]. The fluorescence slope in test [4] was -0.564 (inactive). Also, the NADPH fluorescence slope in test [5] was 2.6e-05 (inactive). The slope in test [6] was 0.00592 (inactive).
For `Cc1cc(NCCN2CCCCC2)n2c(nc3ccccc32)c1C#N`, the cell count in test [1] came out at 624. Further, the inhibition in test [1] was -10.5% (inactive); in test [3] it was -2% (inactive); in test [7], 10.4% (inactive); in test [8] it was 21.6% (inactive). Moreover, the inhibition of aggregation in test [2] was -3.2% (inactive). The nuclei count in test [2] was found to be 61.6%; in test [3], 134%. The fluorescence slope in test [4] is -0.526 (inactive). In test [5], the NADPH fluorescence slope is -4.4e-05 (inactive). The slope in test [6] is 0.0039 (inactive).
Regarding `CCn1cc(C(=O)O)c(=O)c2cc(F)c(N3CCN(C(=O)Nc4ccccc4)CC3)cc21`, the cell count in test [1] worked out at 676. In addition, the inhibition in test [1] was -14% (inactive); in test [3], -42.9% (inactive); in test [7], 8.6% (inactive); in test [8], 10.7% (inactive). Further, the inhibition of aggregation in test [2] was 27.3% (inactive). Further, the nuclei count in test [2] was 68.8%; in test [3] it was 101%. In test [4], the fluorescence slope was -0.498 (inactive). Besides, in test [5], the NADPH fluorescence slope is -8.3e-06 (inactive). Further, the slope in test [6] is 0.00493 (inactive).
